Inhibition data for 44 compounds are collected here from PubChem BioAssay AID1259417 (TB Discovery Research, Infectious Disease Research Institute, 2018).

The nature of the experiment: M. tuberculosis growth inhibition, HTS (AID 1259417).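 Further: bacteria grown with compound for 5 days at 37 °C.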 To be noted: stronger effect = higher value, concentration not given here.
Where [1] appears, read: M. tuberculosis DsRed fluorescence growth inhibition.
The mark [2] stands for this setting: M. tuberculosis growth inhibition.

Usually inhibition stands for the change of the read-out against control, counted positive when it falls.

In all, about 1,100 compounds went through this assay and about 760 (69%) were called active. How the calls were made is not given here. The set was probably picked from earlier hits. The list shows a part of the results.

In the case of `COc1ccc(Cc2nnc(SCC(=O)NCc3ccco3)o2)cc1`, the inhibition is, setting by setting: under setting [1], 32.4% (active); under setting [2], 54.8%.
Regarding `COc1cccc(Nc2nc(-c3ccccn3)cs2)c1`, the inhibition reads like this: under setting [1], 93.6% (active); under setting [2], 93.4%.
For the compound `CCCCc1ccc(NC(=O)c2cc3cc(Br)cc(OC)c3oc2=O)cc1`, the inhibition under setting [1] is 4.42% (active) and the inhibition under setting [2] is 82.8%.
For the compound `O=C(c1ccco1)N(CCCn1ccnc1)c1nc2ccc(Br)cc2s1`, the inhibition was 98.9% (active) under setting [1] and 98.4% under setting [2].
As for `Clc1ccc(C2=CC(c3ccc(Cl)cc3)n3nnnc3N2)cc1` (stereo not drawn), the inhibition under setting [1] was 43.4% (active) and the inhibition under setting [2] stood at 39.3%.
Turning to `Cc1ccc(C)c(-c2nnc(NC(=O)C3=COCCO3)o2)c1`, the inhibition by setting is: under setting [1], -4.83% (inactive); under setting [2], -2.72%.
In the case of `CCCCC(=O)Nc1nnc(-c2ccc3c(c2)CCCC3)o1`, the inhibition is, setting by setting: under setting [1], 25.2% (active); under setting [2], 57.9%.
Turning to `O=C(Nc1nccs1)c1ccc(CSc2ccccc2)o1`, the inhibition was 28.2% (active) under setting [1] and 69.6% under setting [2].
`COc1ccc(C)c2sc(N(CCCn3ccnc3)C(=O)c3cccs3)nc12`: the inhibition under setting [1] is 51.2% (active) and the inhibition under setting [2] was 44.6%.
For `Cc1c(C)n2c3c(=O)[nH]c(=O)n(C)c3nc2n1-c1ccccc1O`, the inhibition was 97.2% (active) under setting [1] and 92.8% under setting [2].
Regarding `O=C(OCn1nnc2ccccc2c1=O)c1cccs1`, the inhibition under setting [1] is 42.4% (active) and the inhibition under setting [2] amounted to 57.1%.
Consider `COc1ccc(C(=O)N2N=C(c3ccccc3)CC2(O)C(F)(F)F)cc1` (stereo not drawn), for which the inhibition was 1.52% (inactive) under setting [1] and -2.76% under setting [2].
For `CCc1ccc(Nc2nnc(SCC(=O)Nc3cccnc3Cl)s2)cc1`, the inhibition was 7.74% (inactive) under setting [1] and 23.1% under setting [2].
Regarding `Cc1ccc(-c2nnc(NC(=O)c3ccccc3C)o2)c(C)c1`, the inhibition is, setting by setting: under setting [1], 84.4% (active); under setting [2], 87.2%.
For the compound `COc1ccc(Cl)c2sc(N(CCCn3ccnc3)C(=O)c3cccs3)nc12`, the inhibition is, setting by setting: under setting [1], 59.9% (active); under setting [2], 61.3%.
The like results for `CCCn1nnnc1NC(=O)c1cccs1` were, in that order, 18.2% (inactive) and 29.4%.
Turning to `COc1ccc(OCC(=O)Nc2cccc(Cl)c2)cc1`, the inhibition reads like this: under setting [1], 6.16% (inactive); under setting [2], -19%.
`CCN1CCc2c(sc(NC(=O)c3ccccc3)c2-c2nc3ccccc3s2)C1`: the inhibition is, setting by setting: under setting [1], 52.7% (active); under setting [2], 77.8%.
In the case of `CN1CCN(C(=S)NC(=O)c2ccc(-c3ccccc3)cc2)CC1`, the inhibition is, setting by setting: under setting [1], 0.913% (inactive); under setting [2], -8%.
On to `CN(c1ccccc1)c1nc(N2CCCC2)nc(-n2ccnc2)n1`, for which the inhibition by setting is: under setting [1], 57.3% (active); under setting [2], 34.7%.
Consider `CCOC(=O)COc1ccc2c(=O)c(-c3ccc(OC)cc3)c(C)oc2c1`, for which the inhibition was 83.6% (active) under setting [1] and 94% under setting [2].
The like results for `O=c1oc(-c2ccccc2Br)nc2sc3c(c12)CCCC3` were, in that order, 99.7% (active) and 98.6%.
`COC(=O)CSc1nc(-c2ccccc2)c2c(c1C#N)CCCC2`: the inhibition is, setting by setting: under setting [1], -3.83% (inactive); under setting [2], -16.2%.
Consider `Cc1ccc(-c2nnc(NC(=O)c3ccccc3Cl)o2)c(C)c1`, for which the inhibition under setting [1] is 24.1% (active) and the inhibition under setting [2] came out at 62.8%.
With `O=C1N(Cc2ccccc2Cl)c2ccc(Br)cc2C1(O)c1c[nH]c2ccccc12` (stereo not drawn), the inhibition under setting [1] is 10.6% (inactive) and the inhibition under setting [2] worked out at -0.98%.
For `Cc1nc2ccc(C(=O)OCc3nnc(-c4ccccc4)o3)cc2nc1C`, the inhibition is -4.41% (inactive) under setting [1] and 0.442% under setting [2].
In the same order, the values of `CN1CCN(c2cc(-c3ccccc3)nc3c(C(F)(F)F)cccc23)CC1` are 93% (active) and 71%.
As to `O=C(COc1ccc(-c2ccccc2)cc1)OC1CCCCC1`, the inhibition under setting [1] is 26.1% (active) and the inhibition under setting [2] amounted to 58.6%.
For `Cc1ccc(NCc2nnc(SCC(=O)OC3CCCCC3)o2)c(C)c1`, the inhibition is 91.7% (active) under setting [1] and 95% under setting [2].
The like results for `COc1cc(OC)c(-c2nn3c(C4CCCCC4)nnc3s2)cc1OC` were, in that order, 3% (inactive) and 4.48%.
Consider `CCCCCn1c(NCc2ccc(N(C)C)cc2)nc2ccccc21`, for which the inhibition is, setting by setting: under setting [1], -0.00251% (inactive); under setting [2], -15.7%.
On to `Cc1ccc2nsnc2c1S(=O)(=O)Nc1cccc2cccnc12`, for which the inhibition runs as follows: under setting [1], 100% (active); under setting [2], 99.4%.
On to `O=c1oc2ccccc2nc1/C=C(O)/C=C\c1ccccc1`, for which the inhibition by setting is: under setting [1], 99.1% (active); under setting [2], 98.9%.
Turning to `CCOc1ccccc1NC(=O)CSc1nc2ccc(NC(=O)c3ccccc3Cl)cc2s1`, the inhibition is -3.22% (inactive) under setting [1] and -11.8% under setting [2].
On to `CCOc1ccc(NCCC(=O)c2cccs2)cc1`, for which the inhibition under setting [1] is -0.257% (inactive) and the inhibition under setting [2] was -9.66%.
With `COc1cccc(-n2nnnc2S(C)(=O)=O)c1`, the inhibition was 99.7% (active) under setting [1] and 100% under setting [2].
The like results for `CC(C)OC(=O)COc1ccc2cc(-c3ccccc3)c(=O)oc2c1` were, in that order, 61.1% (active) and 80.6%.
`Cc1ccc(-c2nnc3sc(CCc4ccccc4)nn23)cc1`: the inhibition under setting [1] is 100% (active) and the inhibition under setting [2] turned out to be 100%.
In the case of `COc1ccc(Cc2nn3c(-c4ccccc4)nnc3s2)cc1`, the inhibition reads like this: under setting [1], 100% (active); under setting [2], 100%.
The like results for `Cc1ccc(C(=O)Nc2ccc([N+](=O)[O-])cc2)s1` were, in that order, 98.3% (active) and 94.8%.
On to `O=C(CSc1nc2cc(Cl)ccc2o1)NCCc1ccccc1`, for which the inhibition is, setting by setting: under setting [1], 85.8% (active); under setting [2], 53%.
Take `CC(C)(C)c1ccc(C(=O)Nc2nnc(-c3ccco3)o2)cc1`: the inhibition is 88.2% (active) under setting [1] and 89.7% under setting [2].
`CCOC(=O)c1c(CSc2ccccc2)n(-c2ccccc2)c2ccc(O)c(CN(C)C)c12`: the inhibition was 92.7% (active) under setting [1] and 91.9% under setting [2].
The like results for `Cc1ccc(S(=O)(=O)Nc2ccc(NC(=O)Nc3cccc(C(F)(F)F)c3)cc2)cc1` were, in that order, 1.5% (inactive) and -12.5%.
